Measurements: PubChem BioAssay (NCI)
The panel holds about 79,000 compounds, 15% with a hit somewhere; the sample as a whole holds those more often. Values without a mark were called inactive. Cut-off read from the data, not from the text of the source: active = growth inhibition above about 70%; inactive = the rest. Where a SMILES comes first, the peptide text is derived from it.

Assay: NCI Yeast Anticancer Drug Screen. Data for the cln2 rad14 strain (AID 165);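 note: 0% = growth equal to vehicle treated cultures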
Settings: S. cerevisiae cln2 rad14 strain, at 50.0 µM, hits give high values
Outline: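 cln2 rad14 yeast strain; compound exposure; growth inhibition read vs vehicle controls.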

| Structure (SMILES) | growth inhibition [%] |
| --- | --- |
| CS(=O)(=O)OCCC(COS(C)(=O)=O)NC(=O)c1ccccc1 (stereo not given) | -18.1 |
| Cc1ccc2[nH]c(C)c(C(=O)c3ccncc3)c2c1 | -8.35 |
| Nc1ccc(N=Nc2ccccc2)c(N)c1 | -52.1 |
| NC(N)=NCCCS | -7.8 |
| Cc1ccc(N(C(=O)CC(=O)N/N=C/c2ccccc2O)C(=O)c2ccccc2)cc1 | 8.2 |
| O=C(O)c1ncn2c(=O)n(CCCl)nnc12 | -27.8 |
| CCc1c(C)c2cc(N)ccc2[nH]c1=O | -23.7 |
| Oc1cc(CN2CCOCC2)c(O)c(CN2CCOCC2)c1CN1CCOCC1 | 27.4 |
| CCC(C)C(N)C(=O)NC(Cc1ccc(O)cc1)C(=O)O (stereo not drawn) (H-Ile-Tyr-OH; configuration not given here) | 15.8 |
| Clc1ccc2c(NCCCCN=Cc3ccccc3)ccnc2c1 | -10.4 |
| CC(=O)Oc1cccc(CN2CCc3ccccc3C2)c1 | -31.2 |
| C=C(C)CC1(C)C(=O)CCC1O (stereo not given) | -30.8 |
| CCCNCC(O)CNc1ccc(Cl)cc1 (stereo not given) | -9.4 |
| CCOC(=O)C(C)CC(C)C(=O)OCC (stereo not given) | -2.85 |
| CC(=O)Nc1ccn(C2OC(COC(C)=O)C(OC(C)=O)C(OC(C)=O)C2OC(C)=O)c(=O)n1 (stereo not given) | -12.1 |
| NC(=O)c1ccc[n+](CC(=O)Nc2ccccc2)c1 | -30.6 |
| C/C=C(/c1ccccc1)c1ccc(N(C)C)cc1 | -4.7 |
| CCCCNC(=O)Oc1c(Cl)cc(Cl)c(Cl)c1[N+](=O)[O-] | 4.4 |
| CSc1ncnc2c1ccn2C1OC(COP(=O)(O)O)C(O)C1O (stereo not given) | -2.45 |
| NC(=O)C1C[C@@H](O)CN1C(=O)c1ccc2c(c1)OCO2 (stereo not given in full) | 6.5 |
| Cc1c(Cl)cc([N+](=O)[O-])cc1Cl | 17.1 |
| N/N=C(\N)SCc1ccc(N=C=S)cc1 | 18.9 |
| COc1cccc(CN(CC(=O)O)S(=O)(=O)c2ccc(C)cc2)c1 | -46.6 |
| Cc1cc(CN2CCCCC2)c(O)c(CN2CCCCC2)c1 | -0.2 |
| COc1cc(C(=O)Nc2cccc(Cl)c2Cl)cc(OC)c1OC | 21.2 |

Assay: NCI Yeast Anticancer Drug Screen. Data for the bub3 strain (AID 167)
Settings: S. cerevisiae bub3 mutant strain, at 50.0 µM, hits give high values
Outline: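 Whole-cell yeast assay. The mutant strain was incubated with compounds, and growth inhibition was determined by comparison with vehicle-treated cells.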

| Structure (SMILES) | growth inhibition [%] |
| --- | --- |
| CO[C@H]1C=CO[C@@]2(C)Oc3c(C)c(O)c4c(O)c(c(CN5CCN(C)CC5)c(O)c4c3C2=O)NC(=O)/C(C)=C\C=C[C@H](C)[C@H](O)C(C)[C@@H](O)C(C)[C@H](OC(C)=O)[C@@H]1C (stereo not given in full) | -36.2 |
| Cc1ccc2ccccc2c1CC(=O)NN | 6.9 |
| CCOC(=O)c1c(C)nc(C)c(C(=O)OCC)c1-c1ccnc2ccccc12 | -3.95 |
| O=C(O)Cc1ccc(-c2ccccc2)[nH]1 | -17.1 |
| O=C(Nc1ccc(Cl)cc1)c1ccc(Cl)cc1Cl | 13.7 |
| C=CCc1ccc(OC(=O)Nc2ccc(S(=O)(=O)NC3CCCCC3)cc2)c(OC)c1 | 11.8 |
| O=C(O)C(O)c1ccc(Cl)cc1Cl (stereo not given) | -19.3 |
| COC(=O)c1nc[nH]c1C(=O)OC | -0.8 |
| O=S(=O)(Nc1ccnn1-c1ccccc1)c1ccc(NC(=S)Nc2ccccc2)cc1 | 56.4 |
| CCn1cc2c(=O)n3ncn(-c4ccc(Br)cc4)c3nc2n1 | -28.8 |
| Oc1ccccc1C=Nc1ccccc1N=Cc1ccccc1O.[Zn] | -4.05 |
| CC(C)C(CN)(c1ccccc1)c1ccccc1 | -3.3 |
| CS(=O)CC(=N\N)/C(CS(C)=O)=N/N (stereo not given) | -1.15 |
| CC(=O)N(C)c1ccc(NC(=S)NC(=O)c2cccc([N+](=O)[O-])c2)cc1 | 27.5 |
| C[C@@H]1CC[C@]2(C)C3(C)CC[C@]2(OC3=O)[C@@]12CC(c1ccoc1)OC2=O (stereo not given in full) | -5.45 |
| CS(=O)(=O)OCCC(COS(C)(=O)=O)NC(=O)c1ccccc1 (stereo not given) | -10.3 |
| Cc1ccc2[nH]c(C)c(C(=O)c3ccncc3)c2c1 | -10.7 |
| Nc1ccc(N=Nc2ccccc2)c(N)c1 | 8.55 |
| NC(N)=NCCCS | 4.15 |
| Cc1ccc(N(C(=O)CC(=O)N/N=C/c2ccccc2O)C(=O)c2ccccc2)cc1 | -27.1 |

| Structure (SMILES) | growth inhibition [%] |
| --- | --- |
| O=C(O)c1ncn2c(=O)n(CCCl)nnc12 | -0.55 |
| CCc1c(C)c2cc(N)ccc2[nH]c1=O | -9.9 |
| Oc1cc(CN2CCOCC2)c(O)c(CN2CCOCC2)c1CN1CCOCC1 | -1.05 |
| CCC(C)C(N)C(=O)NC(Cc1ccc(O)cc1)C(=O)O (stereo not drawn) (H-Ile-Tyr-OH; configuration not given here) | -10.2 |
| Clc1ccc2c(NCCCCN=Cc3ccccc3)ccnc2c1 | 15.3 |
| CC(=O)Oc1cccc(CN2CCc3ccccc3C2)c1 | 8.8 |
| C=C(C)CC1(C)C(=O)CCC1O (stereo not given) | 6.1 |
| CCCNCC(O)CNc1ccc(Cl)cc1 (stereo not given) | -4.3 |
| CCOC(=O)C(C)CC(C)C(=O)OCC (stereo not given) | 9.9 |
| CC(=O)Nc1ccn(C2OC(COC(C)=O)C(OC(C)=O)C(OC(C)=O)C2OC(C)=O)c(=O)n1 (stereo not given) | -4.3 |
| NC(=O)c1ccc[n+](CC(=O)Nc2ccccc2)c1 | 1.95 |
| C/C=C(/c1ccccc1)c1ccc(N(C)C)cc1 | 9.2 |
| CCCCNC(=O)Oc1c(Cl)cc(Cl)c(Cl)c1[N+](=O)[O-] | -11.1 |
| CSc1ncnc2c1ccn2C1OC(COP(=O)(O)O)C(O)C1O (stereo not given) | -37 |
| NC(=O)C1C[C@@H](O)CN1C(=O)c1ccc2c(c1)OCO2 (stereo not given in full) | 3.05 |
| Cc1c(Cl)cc([N+](=O)[O-])cc1Cl | -3.45 |
| N/N=C(\N)SCc1ccc(N=C=S)cc1 | 16.5 |
| COc1cccc(CN(CC(=O)O)S(=O)(=O)c2ccc(C)cc2)c1 | -23.6 |
| Cc1cc(CN2CCCCC2)c(O)c(CN2CCCCC2)c1 | -29.4 |
| COc1cc(C(=O)Nc2cccc(Cl)c2Cl)cc(OC)c1OC | 18 |
